Rab2 wt GTP = changes GTP binding to wildtype dog Rab2A, up or down; P61105; GST-Rab2 wt beads, Bodipy-GTP binding, flow cytometry; GTP binding activity, % at 10 µM; hit rate 0.19% among 190,000; AID 760;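 active means GTP binding activity at least 20 points away from 100%, either lowered or raised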;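 further: 0% = beads with excess unlabeled GTP and 100% = no-compound control corrected for plate trend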
HRas wt GTP bind = changes GTP binding to wildtype human HRas; GST-Ras wt beads, Bodipy-FL-GTP binding, flow cytometry; actives lie on both sides; GTP binding activity, % at 10 µM; hit rate 0.14% among 190,000;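 active means GTP binding activity at least 20% away from the 100% baseline, either lowered as inhibitor or raised as activator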;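 further: 0% = unlabeled GTP competition control and 100% = no-compound control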
Target sequence (P01112 whole entry, looked up): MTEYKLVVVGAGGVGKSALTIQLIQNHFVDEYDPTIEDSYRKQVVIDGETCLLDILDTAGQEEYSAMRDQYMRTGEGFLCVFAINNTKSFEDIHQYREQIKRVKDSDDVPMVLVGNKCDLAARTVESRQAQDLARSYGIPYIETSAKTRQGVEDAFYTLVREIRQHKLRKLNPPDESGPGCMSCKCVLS
Rab7 wt modul = alters GTP binding to wildtype dog Rab7. GST-Rab7 beads, fluorescent GTP binding, flow cytometry; actives lie on both sides; untreated = 100%, excess cold GTP = 0%. GTP binding activity (percent of control), % at 10 µM. hit rate 0.055% among 190,000. AID 758;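 active means fluorescent GTP binding to Rab7 beads changed by at least 20 points from the 100% baseline, either direction, mostly lower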;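 further: median green fluorescence of bound Bodipy-FL-GTP per Rab7 bead population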
Cdc42 wt GTP = human Cdc42 wildtype GTP binding change, either direction; hit rate 0.2% among 190,000; GST-Cdc42 beads, Bodipy-GTP binding, flow cytometry; actives lie on both sides; AID 761; percent activity (GTP binding), % at 10 µM;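 active means percent activity GTP binding at least 20 points away from the 100% baseline, either down as inhibitor or up as activator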;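 further: median bead fluorescence of bound Bodipy-FL-GTP at 100 nM; 0% = excess unlabeled GTP control and 100% = no compound control; below 100% means less GTP binding so inhibitor and above means activator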
Target sequence (P60953 whole entry, looked up): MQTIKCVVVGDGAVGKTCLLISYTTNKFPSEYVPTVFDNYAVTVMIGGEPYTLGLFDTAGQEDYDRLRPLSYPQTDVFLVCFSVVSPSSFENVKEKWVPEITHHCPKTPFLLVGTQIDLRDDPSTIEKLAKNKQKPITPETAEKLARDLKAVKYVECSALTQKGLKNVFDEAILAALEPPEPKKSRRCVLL
Rac1 wt GTP bind = human Rac1 wildtype GTP binding, inhibitors and activators. P63000. GST-Rac1 beads, fluorescent GTP binding, flow cytometry; actives lie on both sides; 0 = cold GTP competed, 100 = untreated. GTP binding activity (% of control), % at 10 µM. hit rate 0.27% among 190,000. AID 757;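 active means GTP binding activity at least 20 points away from the 100% control level, either lower or higher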
Rac1 mut GTP = alters GTP binding to activated mutant human Rac1; P63000; GST-Rac1 activated beads, fluorescent GTP binding, flow cytometry; actives lie on both sides; 100% means binding = to untreated wells; percent activity (GTP binding), % at 10 µM; hit rate 0.11% among 190,000;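 active means GTP binding at least 20 percentage points away from the 100% baseline, in either direction, so actives lie on both sides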
* hit, by the source's call; ? = inconclusive; . = not tested or not shown; [ ] = another dose, or the depositor's remark. An excerpt weighted towards active compounds, which were near 0.38% of everything screened.

SMILES	Rab2 wt GTP	HRas wt GTP bind	Rab7 wt modul	Cdc42 wt GTP	Rac1 wt GTP bind	Rac1 mut GTP
CCNC(=O)COC(=O)COc1ccc(Cl)cc1C	102.0	101.0	98.0	102.0	105.0	100.0
COc1cccc(NC(=S)/C(=C(\[O-])c2cc(C)n(-c3ccccc3F)c2C)[n+]2ccc(N(C)C)cc2)c1	99.0	98.0	104.0	98.0	100.0	95.0
Cc1csc(NC(=O)c2cc(=O)[nH]c3ccc(S(=O)(=O)N4CCOCC4)cc23)n1	79.0*	84.0	94.0	80.0	75.0*	89.0
CCOC(=O)c1ccccc1NC(=O)Cn1c(-c2nonc2N)nc2ccccc21	100.0	100.0	104.0	99.0	103.0	98.0
O=C(O)C1CSC(c2coc3ccccc3c2=O)N1 (stereo not given)	92.0	97.0	101.0	96.0	97.0	97.0
COc1ccc2nc(SCC(=O)Nc3ccc4c(c3)OCCO4)[nH]c2c1	98.0	101.0	100.0	101.0	101.0	99.0
COc1ccc(CC(=O)Nc2ccc(S(=O)(=O)NC(C)C)cc2)cc1	29.0*	33.0*	22.0*	30.0*	27.0*	29.0*
O=C(O)c1cccc(S(=O)(=O)Nc2ccccc2Cl)c1	97.0	98.0	99.0	101.0	97.0	98.0
CCOC(=O)N1CCN(C(=O)CCc2ccc(S(=O)(=O)NCCc3ccccc3)cc2)CC1	32.0*	37.0*	20.0*	33.0*	29.0*	32.0*
NS(=O)(=O)c1ccc(N2N=C(c3ccccc3)CC2c2ccccc2)cc1 (stereo not given)	100.0	98.0	94.0	71.0*	99.0	97.0
COc1ccc(-c2cc(=O)c3c(O)c(OC)c(O)cc3o2)cc1	88.0	88.0	100.0	86.0	85.0	90.0
O=C(Nc1ccccc1)C1=C(c2ccccc2)S(=O)(=O)CCS1(=O)=O	87.0	90.0	98.0	77.0*	87.0	81.0
COC(=O)c1ccc(CO/N=C/c2ccc(OC)cc2)o1	98.0	98.0	104.0	100.0	98.0	95.0
COc1ccc(C(=O)N/C(=C\c2cccc([N+](=O)[O-])c2)C(=O)Nc2cccc(C(=O)O)c2)cc1	60.0*	69.0*	92.0	62.0*	64.0*	82.0
Cc1cccc(-n2nc(CC#N)c(C#N)c2N)c1	78.0*	82.0	90.0	82.0	82.0	91.0
CCN(CC)S(=O)(=O)c1ccc2oc(C(=O)N3CCCCCC3)c(C)c2c1	109.0	109.0	103.0	112.0	107.0	101.0
O=C(NCc1ccccc1Cl)C1CCC(CNc2nc(=S)[nH]c3ccccc23)CC1 (stereo not given)	88.0	86.0	88.0	90.0	78.0*	92.0
Cc1cc(/C=c2\sc3nc4ccccc4n3c2=O)c(C)n1-c1ccc(C(=O)O)cc1	85.0	88.0	94.0	78.0*	81.0	76.0*
O=C(N=Nc1c(O)[nH]c2ccc([N+](=O)[O-])cc12)c1cc(-c2ccccc2Cl)nc2ccccc12	96.0	96.0	96.0	102.0	100.0	99.0
CN(C)S(=O)(=O)c1ccc(C(=O)NNc2nc(-c3ccccc3)c3cc(Br)ccc3n2)cc1	82.0	83.0	90.0	85.0	78.0*	88.0
COc1ccc(/C=C2\SC(N3CCc4ccccc4C3)=NC2=O)cc1OC	99.0	98.0	99.0	100.0	99.0	99.0
COc1cccc2c(SCC(=O)N/N=C/c3ccccc3)cc(C)nc12	97.0	94.0	99.0	99.0	96.0	95.0
O=C(Nc1cccc(Cl)c1)N1CCN(c2ncccn2)CC1	111.0	109.0	108.0	114.0	125.0*[activator]	104.0
S=c1cnc2ccccc2[nH]1	97.0	97.0	98.0	100.0	99.0	97.0
CCCc1cc(=O)n2[nH]c(-c3ccc(OC)cc3)nc2n1	98.0	99.0	98.0	97.0	102.0	98.0
SMILES	Rab2 wt GTP	HRas wt GTP bind	Rab7 wt modul	Cdc42 wt GTP	Rac1 wt GTP bind	Rac1 mut GTP
Cc1nnc2ccc(-c3cccc(NC(=O)c4ccco4)c3)nn12	63.0*	65.0*	77.0*	64.0*	56.0*	75.0*
Cc1noc(C)c1COc1ccc(C(=O)OCC(=O)NCc2ccccc2Cl)cc1	96.0	99.0	104.0	100.0	102.0	98.0
CC(C)CNS(=O)(=O)c1ccc(CCC(=O)Nc2ccc3c(c2)OCO3)cc1	102.0	102.0	102.0	102.0	101.0	96.0
C=CCc1c(C)nc(N)[nH]c1=O	100.0	101.0	98.0	101.0	105.0	97.0
Nc1c(S(=O)(=O)c2cccc(Cl)c2)c2nc3ccccc3nc2n1/N=C/c1ccc(O)c(O)c1	76.0*	63.0*	?	63.0*	79.0*	80.0
COc1ccc(C(=O)N2CC3(CC(c4ccc(Cl)cc4)=NO3)C[C@H]2C(=O)NCC(N)=O)cc1 (stereo not given in full)	97.0	97.0	95.0	99.0	98.0	96.0
COc1ccc(-c2nnc(CSc3nc4ccccc4c(=O)n3C)o2)cc1OC	106.0	107.0	106.0	104.0	120.0*[activator]	104.0
Cc1ccc(COc2ccsc2C(=O)O)cc1	117.0	114.0	98.0	120.0*[activator]	118.0	115.0
Cc1onc(-c2ccccc2Cl)c1C(=O)N1C=CC(C(F)(F)Cl)=NCC1	97.0	99.0	99.0	98.0	104.0	99.0
COc1ccccc1N1C(=O)c2cccc3c(C(=O)O)ccc(c23)C1=O	103.0	103.0	103.0	106.0	114.0	98.0
Cn1c(SCc2nnc(-c3ccccc3)o2)nc2ccccc21	103.0	100.0	106.0	101.0	102.0	100.0
O=c1c2ccccc2nc2c3ccccc3c(NCCO)nn12	62.0*	62.0*	101.0	58.0*	63.0*	78.0*
O=C(N/N=C/c1ccc([N+](=O)[O-])o1)c1cn(-c2ccccc2)nc1-c1ccccc1	83.0	85.0	96.0	89.0	82.0	92.0
CCNc1cc2n(c(=O)n1)CCc1cc(OC)c(OC)cc1-2	86.0	86.0	87.0	88.0	86.0	87.0
OC(CNCCc1ccc(Cl)cc1)COc1ccc2ccccc2c1 (stereo not given)	78.0*	80.0	90.0	77.0*	81.0	77.0*
C=CCNC(=O)c1c(Cl)cnn1-c1ccc(C)cc1	96.0	93.0	99.0	96.0	94.0	95.0
O=C1NN(c2ccccc2)C(=O)/C1=C/c1ccc(-c2ccc(Cl)c(C(=O)O)c2)o1	87.0	88.0	93.0	87.0	88.0	84.0
O=C(NNc1nc(-c2ccccc2)c2cc(Br)ccc2n1)c1ccc(S(=O)(=O)N2CCOCC2)cc1	75.0*	81.0	84.0	82.0	67.0*	87.0
CC1(C)Cc2c(sc(NC(=S)NC(=O)c3ccccc3)c2C(=O)O)CO1	69.0*	67.0*	.	.	70.0*	63.0*
Cc1nnc2ccc(-c3cccc(NC(=O)c4ccc(Br)o4)c3)nn12	86.0	86.0	91.0	88.0	79.0*	90.0
O=C1/C(=C\c2cccnc2)Sc2ccccc21	89.0	90.0	90.0	72.0*	84.0	88.0

Screens from PubChem.
